Data from the supplement of paper PMC10849652.
About 7,900 targets were measured; listed, in parts, are those with a hit and a random draw of the rest. About 0.6% of all pairs of compound and target were hits.

What was measured:
Test in all cases: log2 fold change, soluble protein after heating vs DMSO (PISA); higher = thermal stabilisation; K562 cells, 10 uM, 30 min; active = over 0.2 and 3.5 SD of the protein, either way, in both replicates (recomputed)
[1] = compound: CC1=C(C=C(C=C1)NC(=O)C2=CC(=CC=C2)C(C)(C)C#N)NC3=CC4=C(C=C3)N=CN(C4=O)C
Summary of the method: (§1)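 K562 cells at 2×10^6 cells/mL were treated with 10 μM compound for 30 min. Aliquots were heated for 3 min across 48°C-58°C, pooled, and extracted in PBS with 0.5% NP-40 at 4°C; soluble protein was the supernatant after 21,000xg for 90 min. Soluble protein was quantified by TMTpro 16plex LC-MS/MS with channel sums equalised, and reported as log2 fold change in thermal stability against DMSO controls, with values from duplicates.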

[2] = compound: CC1=C(C=C(C=C1)NC(=O)C2=CC(=CC=C2)N(C)C)NC(=O)C3=CC=C(C=C3)O
Summary of the method: as §1

[3] = compound: CC1=CC=C(C=C1)SC2=C3C=C(SC3=CN=C2)C(=O)N
Summary of the method: as §1

[4] = compound: CC1=NC(=CC=C1)C2=C(N=C(N2)C(C)(C)C)C3=CC4=NC=CN=C4C=C3
Summary of the method: as §1

[5] = compound: CCCS(=O)(=O)Nc1ccc(F)c(C(=O)c2c[nH]c3ncc(-c4ccc(Cl)cc4)cc23)c1F [vemurafenib]
Summary of the method: as §1

[6] = compound: CCCS(=O)(=O)Nc1ccc(F)c(C(=O)c2c[nH]c3ncc(Cl)cc23)c1F
Summary of the method: as §1

[7] = compound: CCCc1cc(C)[nH]c(=O)c1CNC(=O)c1cc(-c2ccnc(N3CCN(C)CC3)c2)cc2c1cnn2C(C)C
Summary of the method: as §1

[8] = compound: CCN(CC)Cc1ccc2cc(COC(=O)Nc3ccc(C(=O)NO)cc3)ccc2c1 [givinostat]
Summary of the method: as §1

[9] = compound: CCN(CCCOc1ccc2c(Nc3cc(CC(=O)Nc4cccc(F)c4)[nH]n3)ncnc2c1)CCOP(=O)(O)O [barasertib]
Summary of the method: as §1

[10] = compound: CC[C@@H]1C(=O)N(C)c2cnc(Nc3ccc(C(=O)NC4CCN(C)CC4)cc3OC)nc2N1C1CCCC1
Summary of the method: as §1

[11] = compound: CC[C@@H]1C(=O)N(C)c2cnc(Nc3ccc(C(=O)N[C@H]4CC[C@H](N5CCN(CC6CC6)CC5)CC4)cc3OC)nc2N1C(C)C [volasertib]
Summary of the method: as §1

[12] = compound: CC[C@H](C)N1C=C(C2=C(C=C(C=C21)C3=CN=C(C=C3)N4CCNCC4)C(=O)NCC5=C(C=C(NC5=O)C)C)C
Summary of the method: as §1

[13] = compound: CCn1c(C(=O)N(C2CC2)C2CC2)cc2c3c(ncn3C)c(Nc3cc(C)n(C)n3)nc21
Summary of the method: as §1

[14] = compound: CCn1cc(-c2ccnc3[nH]c(-c4cccc(CN(C)C)c4)cc23)c(-c2ccc(NC(=O)N(C)C)cc2)n1
Summary of the method: as §1

[15] = compound: CN(C)CC(=O)Nc1ccc2[nH]c(=O)c3ccccc3c2c1
Summary of the method: as §1

[16] = compound: CN(CCOC1=CC=C(C=C1)C[C@H]2C(=O)NC(=O)S2)C3=CC=CC=N3 (racemic) [rosiglitazone]
Summary of the method: as §1

[17] = compound: CN1C2=C(C3=C1C(=O)N(N=C3)CC4=CC(=CC=C4)N)SC(=C2)S(=O)C
Summary of the method: as §1

[18] = compound: CN1CCC(CNc2ccc3ncc(-c4cccc(OC(F)(F)F)c4)n3n2)CC1
Summary of the method: as §1

[19] = compound: CCCCN(Cc1ccc(C(=O)NO)cc1)C(=O)Nc1ccccc1 [Nexturastat A]
Summary of the method: as §1

[20] = compound: CC[C@H](C)[C@@H](C(=O)N[C@@H]([C@@H](C)O)C(=O)N[C@@H](CC(C)C)C(=O)[C@]1(CO1)C)NC(=O)[C@H]([C@@H](C)CC)N(C)C(=O)C [epoxomicin]
Summary of the method: as §1

Measured: log2 fold change

MYLK (UniProt Q15746)
Chain of UniProt Q15746 (Q15746 whole entry, looked up): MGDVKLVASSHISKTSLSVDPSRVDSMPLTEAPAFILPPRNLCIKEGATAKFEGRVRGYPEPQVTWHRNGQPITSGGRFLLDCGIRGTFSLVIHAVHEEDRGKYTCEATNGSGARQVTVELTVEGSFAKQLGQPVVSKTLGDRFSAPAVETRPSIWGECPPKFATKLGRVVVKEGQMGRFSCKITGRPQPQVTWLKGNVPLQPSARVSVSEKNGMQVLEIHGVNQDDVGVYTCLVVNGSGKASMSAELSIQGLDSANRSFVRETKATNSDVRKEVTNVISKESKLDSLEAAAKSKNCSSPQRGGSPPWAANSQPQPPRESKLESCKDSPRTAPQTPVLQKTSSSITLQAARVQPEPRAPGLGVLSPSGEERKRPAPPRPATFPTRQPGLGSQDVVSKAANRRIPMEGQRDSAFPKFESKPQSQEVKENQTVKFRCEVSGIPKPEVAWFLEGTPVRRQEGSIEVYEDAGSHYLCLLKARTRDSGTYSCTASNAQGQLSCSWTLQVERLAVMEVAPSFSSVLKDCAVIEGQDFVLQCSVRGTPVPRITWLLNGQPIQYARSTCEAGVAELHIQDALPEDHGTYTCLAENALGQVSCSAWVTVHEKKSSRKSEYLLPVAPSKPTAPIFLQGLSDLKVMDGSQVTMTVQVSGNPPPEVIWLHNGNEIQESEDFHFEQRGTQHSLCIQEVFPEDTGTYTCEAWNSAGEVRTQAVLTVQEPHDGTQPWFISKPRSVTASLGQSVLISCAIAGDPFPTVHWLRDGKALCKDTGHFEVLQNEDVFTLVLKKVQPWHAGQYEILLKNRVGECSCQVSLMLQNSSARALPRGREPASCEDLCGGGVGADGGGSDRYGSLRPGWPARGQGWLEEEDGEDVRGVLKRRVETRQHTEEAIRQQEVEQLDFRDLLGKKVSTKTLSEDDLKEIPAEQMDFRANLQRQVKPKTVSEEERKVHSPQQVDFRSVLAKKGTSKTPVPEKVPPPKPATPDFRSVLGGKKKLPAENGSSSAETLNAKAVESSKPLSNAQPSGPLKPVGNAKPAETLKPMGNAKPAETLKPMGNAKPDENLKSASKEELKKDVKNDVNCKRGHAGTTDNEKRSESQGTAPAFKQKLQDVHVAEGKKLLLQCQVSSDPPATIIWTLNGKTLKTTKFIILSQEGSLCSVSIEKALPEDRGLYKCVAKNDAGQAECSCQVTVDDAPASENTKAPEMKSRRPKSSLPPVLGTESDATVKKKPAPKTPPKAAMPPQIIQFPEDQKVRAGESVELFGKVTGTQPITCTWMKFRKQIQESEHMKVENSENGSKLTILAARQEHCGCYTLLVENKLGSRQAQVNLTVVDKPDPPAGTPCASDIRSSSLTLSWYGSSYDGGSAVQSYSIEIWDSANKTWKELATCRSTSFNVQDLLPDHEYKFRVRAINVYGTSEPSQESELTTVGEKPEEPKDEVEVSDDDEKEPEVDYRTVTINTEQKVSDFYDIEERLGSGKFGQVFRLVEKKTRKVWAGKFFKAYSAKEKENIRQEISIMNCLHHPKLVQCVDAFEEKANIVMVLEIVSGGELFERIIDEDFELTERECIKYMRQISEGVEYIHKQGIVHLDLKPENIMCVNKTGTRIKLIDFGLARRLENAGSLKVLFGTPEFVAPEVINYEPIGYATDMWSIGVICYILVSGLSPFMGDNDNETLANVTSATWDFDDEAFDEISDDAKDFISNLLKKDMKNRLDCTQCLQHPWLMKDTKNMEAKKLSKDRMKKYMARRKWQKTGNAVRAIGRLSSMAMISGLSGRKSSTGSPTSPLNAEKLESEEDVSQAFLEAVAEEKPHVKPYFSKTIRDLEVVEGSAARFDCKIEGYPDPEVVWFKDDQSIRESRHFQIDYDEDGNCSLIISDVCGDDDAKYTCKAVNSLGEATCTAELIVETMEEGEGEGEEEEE
inactive: [2] 0.108 | [3] -0.013 | [4] 0.202 | [5] 0.081 | [6] -0.01 | [7] -0.154 | [8] -0.132 | [9] 0.032 | [10] -0.015 | [11] -0.148 | [12] -0.172 | [13] -0.047 | [14] 0.042 | [15] 0.184 | [16] 0.202 | [17] -0.126 | [18] -0.005
active: [1] 0.832

OSBPL3 (UniProt Q9H4L5)
inactive: [1] 0.35 | [2] 0.04 | [3] 0.006 | [4] -0.062 | [19] 0.471 | [5] -0.267 | [6] -0.09 | [8] -0.204 | [10] 0.136 | [11] 0.621 | [12] -0.126 | [20] -0.37 | [13] -0.235 | [15] 0 | [17] 0.164

NA isoform 3 (UniProt Q4G0T1)
inactive: [1] -0.007 | [2] 0.035 | [3] 0.008 | [4] -0.057 | [5] 0.005 | [6] -0.077 | [7] -0.012 | [8] -0.009 | [9] 0.179 | [11] -0.051 | [12] 0.026 | [13] 0.004 | [15] -0.019 | [16] 0.008 | [17] -0.008

PAFAH2 (UniProt Q99487)
inactive: [1] -0.09 | [2] 0.006 | [3] 0.019 | [4] -0.038 | [5] 0.093 | [6] -0.015 | [8] 0.059 | [9] -0.044 | [11] -0.058 | [13] -0.328 | [15] 0.005 | [16] 0.082 | [17] -0.059

NDFIP1 (UniProt Q9BT67)
Chain of UniProt Q9BT67 (Q9BT67 whole entry, looked up): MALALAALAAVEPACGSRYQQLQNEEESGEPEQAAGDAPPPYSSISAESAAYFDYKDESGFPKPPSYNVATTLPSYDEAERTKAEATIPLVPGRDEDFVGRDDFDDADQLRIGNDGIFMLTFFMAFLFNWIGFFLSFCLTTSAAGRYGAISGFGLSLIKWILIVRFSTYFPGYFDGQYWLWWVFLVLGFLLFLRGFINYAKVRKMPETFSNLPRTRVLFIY
inactive: [1] -0.366 | [2] -0.125 | [4] -0.1 | [19] 0.048 | [5] 0.268 | [7] -0.15 | [8] -0.046 | [9] -0.011 | [10] 0.211 | [12] -0.2 | [20] 0.102 | [13] 0.056 | [14] 0.224 | [15] 0.152 | [16] 0.108 | [17] 0.175 | [18] -0.062

NCK1 (UniProt P16333)
inactive: [1] 0.166 | [2] -0.068 | [3] 0.208 | [4] 0.102 | [19] 0.12 | [5] 0.031 | [6] 0.116 | [7] 0.08 | [8] 0.211 | [9] 0.189 | [11] -0.306 | [12] 0.109 | [20] -0.053 | [13] -0.312 | [15] 0.044 | [16] 0.223 | [17] 0.027

NECTIN2 isoform 2 (UniProt Q92692)
inactive: [1] -0.037 | [2] 0.011 | [4] -0.104 | [19] 0.17 | [5] 0.033 | [7] -0.028 | [8] 0.054 | [9] 0.005 | [10] 0.175 | [12] 0.106 | [20] -0.132 | [13] 0.05 | [14] -0.104 | [15] -0.063 | [16] -0.151 | [17] -0.146 | [18] 0.318

NCBP2AS2 (UniProt Q69YL0)
active: [18] -0.906
inactive: [1] 0.069 | [2] 0.017 | [3] 0.162 | [5] -0.039 | [6] 0.037 | [7] -0.096 | [8] -0.146 | [9] 0.072 | [10] -0.255 | [11] -0.193 | [12] -0.1 | [13] 0.027 | [14] 0.026 | [15] -0.072 | [16] -0.063 | [17] 0.049

MT-ND1 (UniProt P03886)
Chain of UniProt P03886 (P03886 whole entry, looked up): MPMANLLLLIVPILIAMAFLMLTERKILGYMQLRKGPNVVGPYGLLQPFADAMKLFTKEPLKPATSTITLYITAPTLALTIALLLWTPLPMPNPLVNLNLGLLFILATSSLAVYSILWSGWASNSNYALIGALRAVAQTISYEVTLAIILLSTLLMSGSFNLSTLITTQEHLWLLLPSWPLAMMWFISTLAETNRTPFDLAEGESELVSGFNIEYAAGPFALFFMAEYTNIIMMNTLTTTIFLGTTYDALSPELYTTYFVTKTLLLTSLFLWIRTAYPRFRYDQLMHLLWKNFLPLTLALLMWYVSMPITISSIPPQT
inactive: [1] -0.002 | [2] 0.028 | [3] -0.008 | [4] -0.034 | [19] 0.021 | [5] 0.168 | [6] 0.208 | [7] 0.019 | [8] 0.057 | [9] 0.127 | [10] -0.157 | [11] 0.147 | [12] 0.035 | [20] 0.063 | [13] 0.094 | [15] 0.253 | [16] -0.071 | [17] -0.115

NAA11 (UniProt Q9BSU3)
inactive: [1] -0.375 | [2] 0.006 | [3] 0.06 | [4] 0.021 | [19] -0.016 | [5] 0.145 | [6] -0.067 | [7] 0.047 | [8] 0 | [9] -0.027 | [10] -0.013 | [11] -0.041 | [12] 0.044 | [20] 0.063 | [13] 0.015 | [15] -0.114 | [16] -0.053 | [17] 0.001

OPHN1 (UniProt O60890)
Chain of UniProt O60890 (O60890 whole entry, looked up): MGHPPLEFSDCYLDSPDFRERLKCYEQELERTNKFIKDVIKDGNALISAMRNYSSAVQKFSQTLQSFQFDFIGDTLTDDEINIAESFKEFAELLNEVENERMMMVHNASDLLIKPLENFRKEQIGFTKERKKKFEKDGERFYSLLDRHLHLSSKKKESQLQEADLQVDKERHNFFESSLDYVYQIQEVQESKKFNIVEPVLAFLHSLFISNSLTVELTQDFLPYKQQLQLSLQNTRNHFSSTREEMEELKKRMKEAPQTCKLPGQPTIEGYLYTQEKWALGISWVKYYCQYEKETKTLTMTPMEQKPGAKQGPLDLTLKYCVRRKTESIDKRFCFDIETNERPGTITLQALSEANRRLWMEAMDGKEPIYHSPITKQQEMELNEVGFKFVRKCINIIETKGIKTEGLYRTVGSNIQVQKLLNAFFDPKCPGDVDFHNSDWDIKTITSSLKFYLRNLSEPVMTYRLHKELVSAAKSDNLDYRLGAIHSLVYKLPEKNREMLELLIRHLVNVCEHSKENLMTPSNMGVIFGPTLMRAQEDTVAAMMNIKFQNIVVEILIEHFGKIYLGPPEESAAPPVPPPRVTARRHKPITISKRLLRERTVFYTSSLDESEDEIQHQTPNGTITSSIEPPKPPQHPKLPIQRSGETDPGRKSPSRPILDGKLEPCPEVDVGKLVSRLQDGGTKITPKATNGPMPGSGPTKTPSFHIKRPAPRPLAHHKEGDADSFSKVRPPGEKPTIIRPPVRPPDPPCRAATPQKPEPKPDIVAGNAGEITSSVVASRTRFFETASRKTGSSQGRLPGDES
inactive: [1] -0.146 | [2] -0.029 | [4] 0.218 | [19] -0.12 | [7] -0.018 | [8] 0.049 | [9] -0.037 | [10] 0.036 | [12] -0.016 | [20] 0.043 | [13] -0.019 | [14] -0.143 | [16] 0.121 | [17] 0.108 | [18] -0.095

MLX (UniProt Q9UH92)
active: [11] -0.734
inactive: [1] 0.035 | [2] -0.027 | [3] 0.082 | [4] 0 | [19] 0.009 | [6] 0.008 | [7] 0.071 | [8] 0.047 | [9] 0.117 | [10] 0.047 | [12] -0.007 | [20] 0.162 | [13] -0.04 | [14] 0 | [16] 0.052 | [17] 0.142 | [18] -0.315

NCOA5 (UniProt Q9HCD5)
inactive: [1] 0.076 | [2] 0.134 | [3] 0.099 | [4] -0.315 | [6] -0.096 | [8] 0.08 | [11] 0.072 | [12] -0.019 | [13] 0.026 | [14] 0.038 | [17] 0.187 | [18] 0.036

NOP56 (UniProt O00567)
Chain of UniProt O00567 (O00567 whole entry, looked up): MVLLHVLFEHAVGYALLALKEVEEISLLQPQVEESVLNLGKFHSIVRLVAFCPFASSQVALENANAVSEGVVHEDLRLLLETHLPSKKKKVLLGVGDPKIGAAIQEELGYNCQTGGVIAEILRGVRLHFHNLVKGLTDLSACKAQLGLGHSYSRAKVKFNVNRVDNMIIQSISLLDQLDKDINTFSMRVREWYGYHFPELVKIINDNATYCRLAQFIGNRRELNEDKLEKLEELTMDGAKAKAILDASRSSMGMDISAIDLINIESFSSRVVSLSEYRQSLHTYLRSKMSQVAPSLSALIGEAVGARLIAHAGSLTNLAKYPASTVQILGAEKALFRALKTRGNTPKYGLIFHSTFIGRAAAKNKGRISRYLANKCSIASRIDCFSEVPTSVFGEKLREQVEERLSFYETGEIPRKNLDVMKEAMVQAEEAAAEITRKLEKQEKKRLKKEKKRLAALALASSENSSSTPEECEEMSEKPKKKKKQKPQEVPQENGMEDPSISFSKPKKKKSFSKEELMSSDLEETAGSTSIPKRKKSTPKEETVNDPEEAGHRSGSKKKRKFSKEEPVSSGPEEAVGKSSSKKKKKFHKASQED
inactive: [1] -0.024 | [2] -0.001 | [3] -0.149 | [4] -0.136 | [19] 0.127 | [5] -0.018 | [6] -0.065 | [7] 0.003 | [8] 0.096 | [9] -0.076 | [10] 0.141 | [11] 0.238 | [12] 0.034 | [20] -0.44 | [13] -0.006 | [14] 0.066 | [15] -0.208 | [16] -0.079 | [17] 0.299 | [18] 0.168

NMRAL1 (UniProt Q9HBL8)
Chain of UniProt Q9HBL8 (Q9HBL8 whole entry, looked up): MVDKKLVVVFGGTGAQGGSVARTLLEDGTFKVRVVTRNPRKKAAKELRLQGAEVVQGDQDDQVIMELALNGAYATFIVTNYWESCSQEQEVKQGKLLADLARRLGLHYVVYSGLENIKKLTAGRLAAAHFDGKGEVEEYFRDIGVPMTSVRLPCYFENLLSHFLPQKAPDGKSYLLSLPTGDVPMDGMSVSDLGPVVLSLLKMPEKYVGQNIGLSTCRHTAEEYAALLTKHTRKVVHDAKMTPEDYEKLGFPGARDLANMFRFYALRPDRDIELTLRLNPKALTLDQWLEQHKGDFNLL
inactive: [2] 0.029 | [3] 0.025 | [4] -0.151 | [19] -0.138 | [5] 0.003 | [6] -0.074 | [7] 0.234 | [8] 0.027 | [9] -0.021 | [10] 0.27 | [11] 0.294 | [12] 0.105 | [20] 0.035 | [13] 0.01 | [14] 0.055 | [15] 0.122 | [16] 0.011 | [17] 0.059 | [18] 0.526
active: [1] 1.01

NEK3 (UniProt P51956)
active: [18] -0.465
inactive: [1] 0.058 | [2] -0.055 | [3] 0.052 | [4] -0.108 | [19] -0.033 | [5] 0.089 | [6] -0.123 | [7] -0.063 | [8] -0.013 | [10] -0.046 | [11] -0.162 | [12] 0.167 | [20] 0.067 | [13] -0.024 | [14] -0.125 | [15] 0.014 | [17] 0.002

NPM3 (UniProt O75607)
Chain of UniProt O75607 (O75607 whole entry, looked up): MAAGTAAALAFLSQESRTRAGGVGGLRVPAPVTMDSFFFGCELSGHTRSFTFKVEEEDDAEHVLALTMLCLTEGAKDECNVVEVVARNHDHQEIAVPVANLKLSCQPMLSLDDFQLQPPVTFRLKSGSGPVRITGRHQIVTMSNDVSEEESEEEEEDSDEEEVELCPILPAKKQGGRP
inactive: [1] 0.003 | [2] -0.004 | [3] -0.005 | [4] -0.056 | [5] -0.04 | [6] 0.041 | [7] -0.015 | [8] 0.019 | [9] -0.083 | [10] 0.065 | [11] 0.124 | [12] -0.099 | [13] 0.036 | [14] 0.014 | [15] -0.011 | [16] -0.122 | [17] 0.143 | [18] 0.145

ORC3 isoform 2 (UniProt Q9UBD5)
Chain of UniProt Q9UBD5 (Q9UBD5 whole entry, looked up): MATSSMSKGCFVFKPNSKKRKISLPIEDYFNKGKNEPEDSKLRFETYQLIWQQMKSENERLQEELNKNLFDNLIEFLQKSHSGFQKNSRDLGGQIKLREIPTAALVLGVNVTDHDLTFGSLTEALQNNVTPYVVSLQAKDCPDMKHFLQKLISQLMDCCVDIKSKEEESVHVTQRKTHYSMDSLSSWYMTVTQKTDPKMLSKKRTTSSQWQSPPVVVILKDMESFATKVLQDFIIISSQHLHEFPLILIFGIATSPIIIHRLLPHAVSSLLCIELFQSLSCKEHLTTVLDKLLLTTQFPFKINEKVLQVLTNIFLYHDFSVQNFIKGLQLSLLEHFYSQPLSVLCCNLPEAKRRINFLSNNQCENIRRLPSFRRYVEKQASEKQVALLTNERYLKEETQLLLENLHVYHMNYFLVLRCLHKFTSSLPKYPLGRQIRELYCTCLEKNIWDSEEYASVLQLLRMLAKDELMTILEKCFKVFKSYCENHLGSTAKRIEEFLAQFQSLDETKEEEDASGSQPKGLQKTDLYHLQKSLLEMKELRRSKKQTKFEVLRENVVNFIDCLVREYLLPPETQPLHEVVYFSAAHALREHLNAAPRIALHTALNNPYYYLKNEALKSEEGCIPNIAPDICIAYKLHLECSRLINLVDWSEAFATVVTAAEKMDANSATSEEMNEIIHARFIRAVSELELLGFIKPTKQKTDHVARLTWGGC
inactive: [1] -0.027 | [2] -0.056 | [3] 0.146 | [4] 0.075 | [19] -0.124 | [5] 0.012 | [6] 0.143 | [7] 0.044 | [8] 0.145 | [9] 0.178 | [10] -0.046 | [11] -0.396 | [12] 0.044 | [20] 0.181 | [13] -0.053 | [14] -0.017 | [15] 0.067 | [16] 0.059 | [17] -0.034 | [18] -0.376

MRPS26 (UniProt Q9BYN8)
inactive: [1] 0.021 | [2] -0.083 | [3] 0.002 | [4] -0.03 | [19] 0.075 | [5] -0.004 | [6] 0.049 | [7] -0.056 | [8] 0.098 | [9] 0.026 | [10] 0.011 | [11] -0.094 | [20] 0.033 | [13] -0.094 | [14] -0.023 | [15] 0.003 | [16] 0.053 | [17] 0.052 | [18] -0.092
